PubChem BioAssay (NCATS)
Inconclusive results are not listed. Where a call stands in place of a potency, no number is given. Calls of active or inactive are those of the source. Calls come from the whole dose curve; as a rule, active = well fitted inhibition curve with a large enough effect; inconclusive = small, poorly fitted or top-dose-only effect; inactive = no such curve, though single readings can be large or run the other way.

Legend:
[1] = qHTS assay for measurement of the activity of small molecule inhibitors on Zika virus induced Caspase-3 activity in human iPSC derived neural progenitor cells (hNPCs) (AID 1224857); note: nearly all actives have a fitted effect of over 65% in size
Outline: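 Zika virus (2 FFU/cell) infection of human iPSC-derived NPCs, 6 h, following 1 h compound preincubation. Read-out: Caspase-Glo 3/7 luminescence.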

[2] = qHTS assay for measurement of the activity of small molecule inhibitors on Zika virus induced Caspase-3 activity in human astrocytoma cells (AID 1224859)
Outline: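 Caspase activation in ZIKV-infected SNB-19 cells (2 FFU/cell, 6 h) measured by Caspase-Glo 3/7 luminescence after 30 min RT; compound pre-incubated 1 h; normalised to uninfected and infected controls.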

Structure (SMILES) | Potency [1] | Potency [2]
NCCc1c[nH]c2ccc(O)cc12 | inactive | inactive
O=C1C(I)=CC(=C(c2cc(I)c(O)c(I)c2)c2ccccc2C(=O)O)C=C1I | inactive | inactive
O=C1CCCN1CC#CCN1CCCC1 | inactive | inactive
CC(C)Oc1cccnc1N(C)C1CCN(Cc2ccccc2)CC1 | inactive | inactive
C=CCC1=C(C)C(OC(=O)C2C(C=C(C)C)C2(C)C)CC1=O (stereo not given) | inactive | inactive
C[C@]12CCC3C(CC[C@H]4C[C@H](O)CC[C@]34C)C1CC[C@@H]2C(=O)CO (stereo not given in full) | inactive | inactive
Cn1cnc(CCN)c1 | inactive | inactive
c1ccc(C2(c3ccccc3)CC2C2=NCCN2)cc1 (stereo not given) | inactive | inactive
CC(C)NC(C)Cc1ccc(I)cc1 (stereo not given) | inactive | inactive
O=C(O)COc1ccccc1 | inactive | inactive
NCc1cc(=O)[nH]o1 | inactive | inactive
CCOCCOC(C)=O | inactive | inactive
CCCCCCCCc1ccc(O)cc1 | inactive | inactive
CC(Cc1ccc(O)cc1)NCC(O)c1cc(O)cc(O)c1 (stereo not given) | inactive | inactive
C=CCN1CC[C@]23CCCCC2[C@H]1Cc1ccc(O)cc13 (stereo not given in full) | inactive | inactive
O=C(O)COc1nc(Cl)c(Cl)cc1Cl | inactive | inactive
O=C(Cc1ccc(Cl)c(Cl)c1)N1CCCCC1CN1CCCC1 (stereo not given) | inactive | inactive
COCCOCCO | inactive | inactive

Structure (SMILES) | Potency [1] | Potency [2]
O=C(O)C(Cl)Cl | inactive | inactive
C[C@]12N[C@H](Cc3ccccc31)c1ccccc12 | inactive | inactive
C/C=C(/C)C(=O)O[C@H]1C(C)=C2[C@H]([C@@H]1OC(=O)CCCCCCC)[C@@](C)(OC(C)=O)C[C@H](OC(=O)CCC)[C@@]1(O)[C@H]2OC(=O)[C@@]1(C)O | inactive | inactive
O=[N+]([O-])c1c(Cl)c(Cl)cc(Cl)c1Cl | inactive | inactive
CC(C)(C)C(O)C(Oc1ccc(Cl)cc1)n1cncn1 (stereo not given) | inactive | inactive
NC(CCP(=O)(O)O)C(=O)O (stereo not given) | inactive | inactive
C[C@@H](N)Cc1cnc[nH]1 | inactive | inactive
CNCCc1c[nH]c2ccc(O)cc12 | inactive | inactive
Fc1cc(Br)ccc1CBr | inactive | inactive
CC(=O)[C@H]1CCC2C3CC[C@H]4C[C@H](O)CC[C@]4(C)C3CC[C@@]21C (stereo not given in full) | inactive | inactive
CC(C)(C)NC[C@H](O)c1ccc(O)cc1Cl | inactive | inactive
COc1cc(C(O)CN)ccc1O (stereo not given) | inactive | inactive
COC(=O)c1cncn1C(C)c1ccccc1 (stereo not given) | inactive | inactive
Nc1ccc(Sc2ccc(N)cc2)cc1 | inactive | inactive
O=S(=O)(O)C(F)(F)C(F)(F)C(F)(F)C(F)(F)C(F)(F)C(F)(F)C(F)(F)C(F)(F)F | inactive | inactive
C=CC(=O)NCNC(=O)C=C | inactive | inactive
C#CCOC(=O)C1=CCCN(C)C1 | inactive | inactive
